Tb PGK inh: qHTS Assay to Find Inhibitors of Phosphoglycerate Kinase; Phosphoglycerate kinase, glycosomal (Trypanosoma brucei brucei), P07378; PGK/GAPDH coupled, Kinase-Glo luminescence, 60 min; hit rate 0.043% among 380,000; AID 602233, 2012; Potency, µM (titrated, usually from 57.5 µM), for inactives: at the top dose activity change, negative = inhibition, actives largely listed as inhibitors; also: % is scaled to controls: 0 for no effect and ±100 for the full control effect; nearly all actives have a fitted effect of over 60% in size
Target sequence (P07378 whole entry, looked up): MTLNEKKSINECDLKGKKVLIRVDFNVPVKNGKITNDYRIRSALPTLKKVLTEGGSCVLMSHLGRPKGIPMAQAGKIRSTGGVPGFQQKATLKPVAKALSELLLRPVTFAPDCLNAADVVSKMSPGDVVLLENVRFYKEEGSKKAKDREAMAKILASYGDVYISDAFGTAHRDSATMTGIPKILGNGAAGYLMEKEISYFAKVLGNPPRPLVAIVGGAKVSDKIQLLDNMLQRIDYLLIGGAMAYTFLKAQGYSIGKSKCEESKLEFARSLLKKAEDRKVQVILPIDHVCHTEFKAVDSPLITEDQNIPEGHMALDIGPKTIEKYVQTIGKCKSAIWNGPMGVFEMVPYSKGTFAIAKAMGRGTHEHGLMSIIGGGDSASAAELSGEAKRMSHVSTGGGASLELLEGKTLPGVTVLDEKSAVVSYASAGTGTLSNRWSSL
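Luminescent ATP detection (Kinase-Glo Plus) follows a 60-minute room-temperature incubation, with wells lacking PGK as controls. Buffer: 100 mM TEA (pH 7.6), 5 mM MgCl2, 0.01% Tween-20. Coupling enzyme GAPDH (100 nM final) supplies unstable 1,3-BPG in-well.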
Chronic BCR inh: qHTS Assay to Find Inhibitors of Chronic Active B-Cell Receptor Signaling; ABC-DLBCL IkBa-CBG/CBR reporter, luminescence ratio, 4 h; AID 493014, 2011; Potency, µM (highest dose often 46.1 µM), without a hit: at the top dose activity change, negative = inhibition, actives largely listed as inhibitors; hit rate 0.05% among 340,000; active = well fitted inhibition curve with a large enough effect in the signal ratio, with a control signal flat, not every such curve was filed as active; inconclusive = small, poorly fitted or top-dose-only effect, or effect the other way, or a change in a side signal; the % refers to the signal ratio;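 also: plate controls were basal doxycycline-induced cells for no effect and cells given 10 µM MG132 for full effect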
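TMD8 human ABC-DLBCL cells with doxycycline-inducible IκBα–green luciferase fusion and unfused red luciferase, in 0.5% FBS medium; compounds up to 46 uM, 4 h at 37C. Green/red luminescence ratio, filter-overlap corrected, fitted to concentration-response curves.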
Pin1 inhibitor: qHTS Assay to Find Inhibitors of Pin1 | Peptidyl-prolyl cis-trans isomerase NIMA-interacting 1 (Homo sapiens), Q13526 | Pin1 FP peptide displacement, HiFluor488, 10 min | Potency, µM (doses to about 115 µM), for the others: at the highest dose activity, negative = inhibition, actives largely listed as inhibitors | hit rate 0.009% among 390,000; active = well fitted inhibition curve with a large enough effect in the polarisation, with a control signal flat, not every such curve was filed as active; inconclusive = small, poorly fitted or top-dose-only effect, or effect the other way, or a change in a side signal; inactive = no such curve, though single readings can be large or run the other way; the % refers to the polarisation; also: % is scaled to controls: 0 for no effect and ±100 for the full control effect
Target sequence (Q13526 whole entry, looked up): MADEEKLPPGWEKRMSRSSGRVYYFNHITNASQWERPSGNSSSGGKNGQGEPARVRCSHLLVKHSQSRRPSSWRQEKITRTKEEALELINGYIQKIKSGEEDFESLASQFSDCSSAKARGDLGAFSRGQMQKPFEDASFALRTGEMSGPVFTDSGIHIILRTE
GLS inh: qHTS for Inhibitors of Glutaminase (GLS); Potency, µM (doses to about 45.5 µM), without a hit: top-dose activity change, negative = inhibition, hits mostly inhibitors; GLS enzymatic activity, qHTS titration; hit rate 0.21% among 410,000; AID 624170, 2012; also: % is scaled to controls: 0 for no effect and ±100 for the full control effect
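hKGA in 45 mM KH2PO4 (pH 8.2), 0.02% Tween-20 with compound, then 1mM L-Glutamine (stock as added) plus glutamate oxidase/HRP/Amplex red coupling mix. Fluorescence read initially and after 30 min at RT; signal change reflects glutamate formation.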
B2AR arrestin: qHTS assay of beta-arrestin-biased ligands of beta2-adrenergic receptor | hit rate 0.02% among 330,000 | Potency, µM (top dose mostly 46.1 µM), without a hit: at the highest dose activation, actives largely listed as activators | Beta-2 adrenergic receptor (Homo sapiens), P07550 | beta-arrestin recruitment to beta2AR, cell-based reporter | AID 492947, 2010;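 also: 0% = DMSO controls and full agonism = EC100 isoproterenol or metaproterenol; nearly all actives have a fitted effect of over 65% in size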
Tb PFK inh-1: qHTS Assay to Find Inhibitors of T. brucei phosphofructokinase | ATP-dependent 6-phosphofructokinase (Trypanosoma brucei brucei), O15648 | T. brucei PFK, ADP-Glo luminescence | Potency, µM (series often up to 57.5 µM), without a hit: top-dose activity, negative = inhibition, actives largely listed as inhibitors | hit rate 0.17% among 330,000 | AID 485367, 2010;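 also: 0% = uninhibited 1x PFK enzyme wells and -100% = no-enzyme wells; nearly all actives have a fitted effect of over 60% in size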
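ADP-Glo luminescence quantified ADP after 45 min at room temperature, with 1.25 nM T. brucei PFK, 0.1 mM ATP and 0.5 mM fructose-6-phosphate in pH 8.0 TEA buffer. qHTS titrations up to 57 µM; curves classified by quality.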
Tb PFK KinaseGlo: Tb PFK orthogonal confirmatory assay using ATP depletion (Kinase-Glo Plus) as an alternative measure of Tb PFK activity: Hit Validation; shares compounds with Tb PFK inh-1; Tb PFK enzyme, ATP depletion, Kinase-Glo Plus luminescence; Potency, µM (series often up to 57.5 µM), inactives show at the highest dose inhibition; hit rate 47% among 1,100; AID 504636, 2011; calls by dose curve; also: nearly all actives have a fitted effect of over 60% in size
Tb PFK inh-2: Inhibitors of T. brucei phosphofructokinase: Hit Validation; shares compounds with Tb PFK inh-1; purified T. brucei PFK, ADP-Glo luminescence, 45 min; Potency, µM (series often up to 57.5 µM), without a hit: at the top dose activity change, negative = inhibition, usual class: inhibitors; hit rate 41% among 1,100;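 also: plate controls were full PFK enzyme control for no effect and no enzyme control for full effect; nearly all actives have a fitted effect of over 60% in size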
Active calls of the source: *; [ ] = remark or other dose. A selection: hits, their analogues and other compounds. The true share with any hit is near 0.42%. Unless noted, calls follow the shape of the dose curve; as a rule, active = well fitted curve in the direction sought with a large enough effect; inconclusive = small, poorly fitted or top-dose-only effect, or another doubt; inactive = no such curve, though single readings can be large; an effect the other way counts as inactive or inconclusive. Potency is read from the fitted curve at half-maximal effect.

Screening CC(=O)Nc1nc(C)c(-c2csc(Nc3ccccn3)n2)s1 returned Tb PGK inh -7.4%, Chronic BCR inh inconclusive, Pin1 inhibitor -0.4%, GLS inh 2.3%, B2AR arrestin -0.6% and Tb PFK inh-1 3.1%.
For Cc1cnc(NC(=O)CN2CCN(c3ccccn3)CC2)s1 the results were Tb PGK inh -0.7%, Chronic BCR inh inconclusive, Pin1 inhibitor 4.9%, GLS inh -2.3%, B2AR arrestin 0.0% and Tb PFK inh-1 -1.2%.
CCCOP(=O)(c1ccc(N(C)C)cc1)C(O)c1ccc(Cl)cc1 (configuration not stated) was read as Tb PGK inh 7.4%, Chronic BCR inh inconclusive, Pin1 inhibitor 1.0%, GLS inh -3.1%, B2AR arrestin 0.2% and Tb PFK inh-1 1.5%.
Screening Nc1ccn(Cc2cccc(Cl)c2)n1 returned Tb PGK inh 7.9%, Chronic BCR inh 4.5%, Pin1 inhibitor 2.3%, GLS inh 0.0%, B2AR arrestin 0.1%, Tb PFK inh-1 26.9µM*, Tb PFK KinaseGlo 19µM* and Tb PFK inh-2 inconclusive.
Cc1nc(SCC(=O)N2CCOCC2)c2c(=O)n(C)c(=O)n(C)c2n1 was read as Tb PGK inh 6.8%, Chronic BCR inh -5.4%, Pin1 inhibitor -0.2%, GLS inh 10.5%, B2AR arrestin -0.3%, Tb PFK inh-1 23.9µM*, Tb PFK KinaseGlo 5.8% and Tb PFK inh-2 -2.0%.
Screening Cc1[nH]c(=S)sc1Cc1ccc(Cl)c(Cl)c1 returned Chronic BCR inh -7.0%, B2AR arrestin -1.8%, Tb PFK inh-1 19µM*, Tb PFK KinaseGlo 26.9µM* and Tb PFK inh-2 23.9µM*.
Cc1ccc(NC(=O)c2snnc2C)cc1Cl was read as Tb PGK inh inactive, Chronic BCR inh inconclusive, Pin1 inhibitor -9.3%, GLS inh 3.0%, B2AR arrestin -1.1% and Tb PFK inh-1 -4.6%.
Screening COc1cccc(NC(=O)C2CCN(c3nnc(C)c4c(C)n(-c5ccccc5)nc34)CC2)c1 returned Tb PGK inh -7.7%, Chronic BCR inh inconclusive, Pin1 inhibitor inconclusive and GLS inh 2.4%.
CCN(CC)CCOC(=O)c1ccc(N/C=C(/C#N)c2nc(-c3cc4ccccc4oc3=O)cs2)cc1 was read as Tb PGK inh -6.0%, Chronic BCR inh -1.1%, Pin1 inhibitor 42.1%, GLS inh 4.6%, B2AR arrestin -0.1%, Tb PFK inh-1 inconclusive, Tb PFK KinaseGlo -24.7% and Tb PFK inh-2 inconclusive.
`Oc1c(Cl)cc(Cl)cc1CN1CCN(Cc2ccccc2)CC1` gave Tb PGK inh inactive, Chronic BCR inh 3.9%, Pin1 inhibitor inconclusive, GLS inh 10.4%, B2AR arrestin -0.6% and Tb PFK inh-1 -1.8%.
CC(=O)[C@H]1[C@H]([C@H](O)[C@H](O)CO)O[C@](O)(C(=O)O)C[C@@H]1O was read as Tb PGK inh -9.6%, Chronic BCR inh 18.1%, Pin1 inhibitor 0.0%, GLS inh -7.8%, B2AR arrestin 0.0%, Tb PFK inh-1 1.69µM*, Tb PFK KinaseGlo inconclusive and Tb PFK inh-2 -16.2%.
For CC(C)(C)NCC(O)c1cc(Cl)c(N)c(C(F)(F)F)c1 (configuration not stated) the results were GLS inh 0.0%.
For Nc1ccc2nc(-c3cccc(-c4nc5ccc(N)cc5[nH]4)c3)[nH]c2c1 the results were Tb PGK inh 1.8%, Chronic BCR inh inconclusive, Pin1 inhibitor inconclusive, GLS inh -14.2%, B2AR arrestin -0.2%, Tb PFK inh-1 inconclusive, Tb PFK KinaseGlo 5.2% and Tb PFK inh-2 1.3%.
`CCOc1ccc(C(=O)CC(NCc2cccs2)C(=O)O)cc1` (configuration not stated) gave Tb PGK inh -0.7%, Chronic BCR inh inconclusive, Pin1 inhibitor 6.0%, GLS inh 3.1%, B2AR arrestin -0.1% and Tb PFK inh-1 29.5%.
Screening Cc1ccc(-c2c[n+](Cc3ccc(Cl)c(Cl)c3)c3n2CCC3)cc1 returned Tb PGK inh inactive, Chronic BCR inh inconclusive, Pin1 inhibitor -2.3%, GLS inh 6.8%, B2AR arrestin -0.5%, Tb PFK inh-1 6.01µM*, Tb PFK KinaseGlo 4.78µM* and Tb PFK inh-2 13.5µM*.
`Cn1c(=O)oc2cc(S(=O)(=O)N3CCC(C(=O)N4CCc5ccccc5C4)CC3)ccc21` gave Tb PGK inh inactive, Chronic BCR inh inconclusive, Pin1 inhibitor -0.6%, GLS inh -4.2%, B2AR arrestin -0.1% and Tb PFK inh-1 0.5%.
Screening COc1ccc(OC)c(CC(C)N)c1 (configuration not stated) returned GLS inh 4.0%[99.4 µM].
O=C(CN1CCCC1=O)N1CCOCC1 was read as Tb PGK inh -8.6%, Chronic BCR inh 6.6%, Pin1 inhibitor 4.2%, GLS inh -14.8%, B2AR arrestin -1.3% and Tb PFK inh-1 -5.2%.
Screening O=C(Nc1ccc(F)c(Cl)c1)Nn1cnnc1 returned Chronic BCR inh 1.4%, B2AR arrestin -0.4%, Tb PFK inh-1 16.9µM*, Tb PFK KinaseGlo inconclusive and Tb PFK inh-2 inconclusive.
`CC1(C)CC(=O)C2=C(C1)OC1=C(C(=O)CC(C)(C)C1)C2c1ccc(O)cc1O` gave Tb PGK inh 3.1%, Chronic BCR inh inconclusive, Pin1 inhibitor 4.4%, GLS inh 39.8%, B2AR arrestin -1.1%, Tb PFK inh-1 inconclusive, Tb PFK KinaseGlo 1.69µM* and Tb PFK inh-2 1.35µM*.
